# In PubChem BioAssay (Tox21):
# Results filed as inconclusive are left out. Values without a mark were called inactive. Calls of active or inactive are those of the source. The call rests on the fitted dose curve.
# Test: Nuclear factor erythroid 2-related factor 2/antioxidant responsive element (Nrf2/ARE) small molecule agonists: luciferase reporter gene qHTS assay in human keratinocytes (AID 1919969); further: nearly all actives have a fitted effect of over 35% in size
# Conditions: KeratinoSens HaCaT ARE-luciferase, luminescence, 24 h; series mostly up to 92.4 µM; activity, positive = activation: at the top concentration
# Description: National Center for Advancing Translational Sciences [NCATS]
# Division of Preclinical Innovation [DPI]
# U.S. Environmental Protection Agency [EPA]
# National Institutes of Environmental Health Sciences [NIEHS]
# National Toxicology Program [NTP]
# U.S. Food and Drug Administration [FDA]
# Oxidative stress has been implicated in the pathogenesis of a variety of diseases ranging from cancer to neurodegeneration. The antioxidant response element (ARE) signaling pathway plays an important role in the amelioration of oxidative stress. The KeratinoSens (Givaudan, Switzerland) is an in vitro test method which quantifies luciferase induction as a measure of activation of Keap1-Nrf2-antioxidationt/electrophile response element (ARE) dependant pathway in HaCaT human keratinocytes stably transfected with a selectable plasmid. The KeratinoSens assay is a cell-based assay with a reporter cell line to detect potential skin sensitizers by their ability to induce the Nrf2/ARE-response. The activation of the report gene under culture conditions can be detected by ONE-Glo Luciferase Assay System (Promega, Madison, WI). This cell line has been used to screen the Tox21 10K compound library to identify agonists that induce oxidative stress. The cytotoxicity of the Tox21 compound library against the KS-ARE cell line was tested in parallel by measuring the cell viability using CellTiter- Fluor assay system (Promega, Madison, WI) in the same wells.
# HaCaT derived cell line KeratinoSens were dispensed at 1,500 cells/5uL/well in 1536-well white wall/solid bottom plates using a Multidrop Combi (ThermoFisher Scientific, Waltham, MA) dispenser. After the assay plates were incubated at 37 C/5% CO2 for 5 h, 23 nL of compounds dissolved in DMSO, positive controls or DMSO only was transferred to the assay plate by a pintool workstation (Kalypsys, San Diego, CA). The plates were incubated at 37 C/5% CO2 for 23 h, followed by addition of 1uL/well of CellTiter-Fluor reagent into the assay plates using a Flying Reagent Dispenser (Aurora Discovery, San Diego, CA) for cell viability readout that measures cytotoxicity. After 1 h incubation at 37 C/5% CO2 the fluorescence intensity was measured using a ViewLux (PerkinElmer, Shelton, CT) plate reader. Then 4uL/well of One-Glo were added using a Flying Reagent Dispenser. After the plates were incubated at room temperature for 30 min, the luminescence intensity in the assay plates was measured using ViewLux plate reader.
# On the % scale 0 is the no-effect control and ±100 the full control effect; potency means the concentration at half of the fitted maximal effect.
Compound,"activity, positive = activation",Potency
CCC(CC)C(=O)O,7.35%,–
CCC(=O)c1c(O)cc(O)cc1O,-0.202% [at 42.5 µM],–
NCCOCCOCCN,0.249%,–
Clc1cc(Cl)c(Cl)nc1Cl,-4.79%,–
CC(C)Cc1nccs1,8.81%,–
O=C(O)c1ccc2c(c1)nc(C(=O)NC1CCN(C3CC3)CC1)n2Cc1cc(-c2ccc(Cl)s2)on1,2.61% [at 19 µM],–
CC(C)COC(=O)COc1cc(Cl)c(Cl)cc1Cl,-0.628%,–
O=C(O)CCNC(=O)c1ccccc1,-0.772% [at 42.5 µM],–
CCCCS(=O)(=O)N[C@@H](Cc1ccc(OCCCCC2CCNCC2)cc1)C(=O)O,-5.72% [at 42.5 µM],–
Cc1ccc2oc(CN(Cc3ccccc3)C(=O)Nc3c(F)cc(F)cc3F)c(-c3ccc(Cl)cc3)c2c1,-15.7%,–
CC1=C(CC=O)C(C)(C)CCC1,-2.38%,–
CC(=O)N[C@@H](CCC(N)=O)C(=O)O,-1.17% [at 42.5 µM],–
COS(=O)(=O)C(F)(F)F,–,71.7 µM (active)
Nc1ccc(S(=O)(=O)Nc2ccccc2)cc1,0.711% [at 42.5 µM],–
CC(Oc1cc(Cl)ccc1Cl)C(=O)O (stereo not given),10.5%,–
CC(C)(c1ccc(Oc2ccc3c(c2)C(=O)OC3=O)cc1)c1ccc(Oc2ccc3c(c2)C(=O)OC3=O)cc1,-5.82%,–
CC(=O)O[C@@H]1C(=O)O[C@@H]2[C@H]1OC(=O)[C@@H]2OC(C)=O,–,29.8 µM (active)
CCCCN1CCCC[C@H]1C(=O)Nc1c(C)cccc1C,-8.79% [at 42.5 µM],–
CC(C)CCOC(=O)CC(C)C,-3.37%,–
Nc1nc2c(ncn2COCCO)c(=O)[nH]1,0.678% [at 42.5 µM],–

Compound,"activity, positive = activation",Potency
CC(=O)N/N=C/c1ccc([N+](=O)[O-])o1,–,33.5 µM (active)
Cc1c(N)cccc1[N+](=O)[O-],–,27.8 µM (active)
C=C(C)C(=O)OCCCCCCCCCCOC(=O)C(=C)C,18.5%,–
C=CC(=O)OCCOCC(CC)(COCCOC(=O)C=C)COCCOC(=O)C=C,–,12.7 µM (active)
Cc1cccc(C)c1C,3.38%,–
C=CC(C)(O)CCCC(C)CCCC(C)CCCC(C)C (stereo not given),0.0781%,–
C[C@H]1C[C@H]2[C@@H]3CCC4=CC(=O)C=C[C@]4(C)[C@H]3C(=O)C[C@]2(C)[C@@]1(O)C(=O)CO,-3.89% [at 42.5 µM],–
CCC(=O)Oc1ccc2c(c1)CC[C@@H]1[C@@H]2CC[C@@]2(C)[C@H]1C[C@@H](OC(=O)CC)[C@@H]2OC(=O)CC,0.114% [at 42.5 µM],–
CCCCCCCCCCCCOC(=O)c1ccc(O)cc1,-41.1%,–
C1=C\CC/C=C\CC/1,11.6%,–
S=c1[nH][nH]c(=S)s1,7.6%,–
CCOC(=O)/C=C/C(=O)OCC,20.4%,–
Oc1cccc2cc3cccc(O)c3c(O)c12,-1.57%,–
CC(=O)Nc1ccccc1C,9.29%,–
O=C(O)CC(C(=O)O)S(=O)(=O)O (stereo not given),-4.47%,–
Cc1ccc(NC(N)=O)cc1,-5.94%,–
Oc1ccc2c(c1)OCO2,2.4%,–
CN(C)CCc1c[nH]c2ccc(C[C@H]3COC(=O)N3)cc12,6.75% [at 42.5 µM],–
Cc1cccc(N(C)C(=S)Oc2ccc3c(c2)CCC3)c1,12.6% [at 42.5 µM],–
COc1ccc(-n2nc(C(F)F)cc2-c2ccc(S(C)=O)cc2)cc1 (stereo not given),-24.3%,–
